Experimental findings from PubChem BioAssay (NCATS) are described below.

Molecules are shown by their SMILES. Results filed as inconclusive are left out. Unmarked numbers belong to inactive results. Active and inactive are the calls of the source. Calls come from the whole dose curve; as a rule, active = well fitted curve in the direction sought with a large enough effect; inconclusive = small, poorly fitted or top-dose-only effect, or another doubt; inactive = no such curve, though single readings can be large; an effect the other way counts as inactive or inconclusive.

Test [1] concerns the target Rap guanine nucleotide exchange factor 3 (Homo sapiens) (UniProt O95398). The test is described as follows: Confirmatory qHTS for agonist of cAMP-regulated guanine nucleotide exchange factor 3 (EPAC1) (AID 1645881).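 Note: EPAC1 catalysed release of BODIPY-GDP from Rap1B seen as fluorescence loss; 100% = effect of cAMP agonist control; nearly all actives have a fitted effect of over 75% in size.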 In general terms: In qHTS, concentration-response curves come from the screen itself.
The target of test [2] is Rap guanine nucleotide exchange factor 4 (Homo sapiens) (UniProt Q8WZA2). The experiment in a line: Confirmatory qHTS for agonist of cAMP-regulated guanine nucleotide exchange factor 4 (EPAC2) (AID 1645884).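 Note: nucleotide exchange releases bodipy-GDP from Rap1 and this lowers its fluorescence; % is set by controls: 0 for no effect and ±100 for the full control effect; nearly all actives have a fitted effect of over 65% in size.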
Chain of Rap guanine nucleotide exchange factor 4 (Homo sapiens) (Q8WZA2 whole entry, looked up): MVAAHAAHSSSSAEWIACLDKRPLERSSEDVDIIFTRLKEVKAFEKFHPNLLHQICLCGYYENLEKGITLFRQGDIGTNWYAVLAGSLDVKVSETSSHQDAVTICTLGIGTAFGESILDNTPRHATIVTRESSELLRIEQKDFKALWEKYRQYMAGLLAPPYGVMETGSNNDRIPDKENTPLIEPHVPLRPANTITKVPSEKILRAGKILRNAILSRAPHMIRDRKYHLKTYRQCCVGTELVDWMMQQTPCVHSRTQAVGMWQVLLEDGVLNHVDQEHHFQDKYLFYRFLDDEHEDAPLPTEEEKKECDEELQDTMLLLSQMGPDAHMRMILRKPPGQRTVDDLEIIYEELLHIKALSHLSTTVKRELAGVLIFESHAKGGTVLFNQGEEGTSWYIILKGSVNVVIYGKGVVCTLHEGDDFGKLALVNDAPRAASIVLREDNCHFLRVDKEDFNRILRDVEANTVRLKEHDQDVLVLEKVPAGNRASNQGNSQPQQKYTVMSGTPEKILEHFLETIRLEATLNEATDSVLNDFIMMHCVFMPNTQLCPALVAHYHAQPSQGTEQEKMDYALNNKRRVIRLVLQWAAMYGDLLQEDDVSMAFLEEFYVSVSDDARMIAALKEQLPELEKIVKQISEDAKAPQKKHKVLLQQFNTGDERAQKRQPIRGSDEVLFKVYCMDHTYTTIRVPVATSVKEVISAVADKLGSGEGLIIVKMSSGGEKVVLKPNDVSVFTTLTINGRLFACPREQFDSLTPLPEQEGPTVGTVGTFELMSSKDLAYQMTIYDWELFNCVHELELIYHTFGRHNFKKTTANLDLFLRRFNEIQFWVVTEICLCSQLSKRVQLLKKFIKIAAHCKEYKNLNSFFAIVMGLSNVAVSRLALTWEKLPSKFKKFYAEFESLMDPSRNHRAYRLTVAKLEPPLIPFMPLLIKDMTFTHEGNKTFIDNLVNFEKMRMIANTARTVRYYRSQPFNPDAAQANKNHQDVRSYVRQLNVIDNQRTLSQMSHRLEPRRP
Test [3] deals with Rap guanine nucleotide exchange factor 3 (Homo sapiens) (UniProt O95398). The experiment in a line: Counterscreen qHTS for antagonist of cAMP-regulated guanine nucleotide exchange factor 3 (EPAC1) (AID 1645888).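 Note: fluorescence loss as bound BODIPY-GDP is released from Rap1B; % of control where 0% means no effect.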 The method, boiled down: (§1)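 Measured: fluorescence of BODIPY-GDP bound to Rap1B, which falls as exchange proceeds. Conditions include 50 uM competing GDP, 5 and 30 min reads, and a later cAMP challenge for antagonist detection.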
Chain of Rap guanine nucleotide exchange factor 3 (Homo sapiens) (O95398 whole entry, looked up): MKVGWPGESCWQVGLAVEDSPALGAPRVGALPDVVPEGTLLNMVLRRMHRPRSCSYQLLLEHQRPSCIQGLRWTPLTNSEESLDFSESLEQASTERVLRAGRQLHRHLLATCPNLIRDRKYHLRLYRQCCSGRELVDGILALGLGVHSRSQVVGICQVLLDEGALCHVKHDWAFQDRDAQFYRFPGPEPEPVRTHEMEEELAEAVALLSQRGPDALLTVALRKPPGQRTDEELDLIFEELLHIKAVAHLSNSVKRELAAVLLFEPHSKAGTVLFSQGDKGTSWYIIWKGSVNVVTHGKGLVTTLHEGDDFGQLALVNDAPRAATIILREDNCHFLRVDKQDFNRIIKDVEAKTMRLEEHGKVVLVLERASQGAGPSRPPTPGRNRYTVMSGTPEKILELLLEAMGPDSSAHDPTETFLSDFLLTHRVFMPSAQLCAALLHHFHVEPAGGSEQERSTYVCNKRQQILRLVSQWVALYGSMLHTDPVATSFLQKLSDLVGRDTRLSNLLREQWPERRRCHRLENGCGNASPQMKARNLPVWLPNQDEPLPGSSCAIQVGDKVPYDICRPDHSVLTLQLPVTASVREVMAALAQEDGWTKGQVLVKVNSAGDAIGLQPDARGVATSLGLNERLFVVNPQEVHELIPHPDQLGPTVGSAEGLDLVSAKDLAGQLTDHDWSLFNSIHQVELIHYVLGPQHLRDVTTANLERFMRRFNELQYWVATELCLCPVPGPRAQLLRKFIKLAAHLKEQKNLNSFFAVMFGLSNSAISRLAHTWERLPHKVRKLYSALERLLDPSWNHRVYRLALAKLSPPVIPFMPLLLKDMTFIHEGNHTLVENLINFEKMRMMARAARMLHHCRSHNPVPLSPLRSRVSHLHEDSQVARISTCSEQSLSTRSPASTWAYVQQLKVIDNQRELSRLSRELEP
Background: Counterscreens check selectivity or assay interference.

Test [4] shares this target. The test is described as follows: Counterscreen qHTS for agonist of cAMP-regulated guanine nucleotide exchange factor 3 (EPAC1) (AID 1645889). Note: % of control where 0% means no effect; nearly all actives have a fitted effect of over 40% in size. The method, boiled down:
as §1

Test [5] concerns the target Tyrosyl-DNA phosphodiesterase 1 (Homo sapiens) (UniProt Q9NUW8). The test is described as follows: Confirmation Assay for Inhibitors of Tyrosyl-DNA Phosphodiesterase (TDP1) (AID 489007). Note: potency is the fitted concentration of half-maximal effect; nearly all actives have a fitted effect of over 40% in size. As to conditions: recombinant human TDP1 enzymatic activity, dose-response. The method, boiled down:
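AlphaScreen read-out: streptavidin donor and anti-FITC acceptor beads (10 ug/ml) bind intact substrate, so Tdp1 removal of tyrosine-FITC lowers signal. Enzyme 1 nM, substrate 15 nM, 5 min reaction at room temperature after 15 min compound preincubation.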

The nature of test [6]: qHTS for Inhibitors of the vitamin D receptor (VDR): Hit Validation using a Texas Red Assay (AID 602201). Note: potency is the fitted concentration of half-maximal effect. The method in brief:
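Fluorescence polarization (Ex 595/Em 615 nm) of Texas Red (7 nM) with 1.5 uM VDR-LBD and LG19078 (final concentrations). Compounds were incubated for 2 hours at room temperature.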

Chain of Tyrosyl-DNA phosphodiesterase 1 (Homo sapiens) (Q9NUW8 whole entry, looked up): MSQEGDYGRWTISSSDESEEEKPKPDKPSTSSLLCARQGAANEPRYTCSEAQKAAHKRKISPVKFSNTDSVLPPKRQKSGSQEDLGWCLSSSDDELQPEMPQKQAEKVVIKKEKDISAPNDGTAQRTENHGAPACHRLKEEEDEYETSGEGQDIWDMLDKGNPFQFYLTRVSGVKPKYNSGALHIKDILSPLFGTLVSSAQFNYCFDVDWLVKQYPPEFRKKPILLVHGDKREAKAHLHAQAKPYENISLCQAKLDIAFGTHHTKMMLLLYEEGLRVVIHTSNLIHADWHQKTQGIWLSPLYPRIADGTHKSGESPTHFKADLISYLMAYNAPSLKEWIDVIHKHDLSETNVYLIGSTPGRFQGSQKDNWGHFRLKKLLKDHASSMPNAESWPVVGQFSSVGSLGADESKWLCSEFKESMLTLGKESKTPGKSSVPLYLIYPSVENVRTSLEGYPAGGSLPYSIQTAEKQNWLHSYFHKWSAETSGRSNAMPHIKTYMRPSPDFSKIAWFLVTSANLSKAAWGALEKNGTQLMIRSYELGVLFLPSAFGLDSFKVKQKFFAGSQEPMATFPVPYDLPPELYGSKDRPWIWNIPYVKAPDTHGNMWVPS

For the compound `Cc1c(C(=O)N2CCCC2)oc2ccc(Br)cc12`, the Potency entry in test [1], in test [2], in test [3] and in test [4] was “inactive” in each case.
For `N#Cc1c(-c2ccc(Cl)cc2)cc(-c2cccs2)nc1SCC(=O)O`, the Potency result in test [1], in test [2], in test [3] and in test [4] was “inactive” each time.
Consider `CN(C)c1cc(Cl)c2nonc2c1N`, for which the Potency result in test [1], in test [2], in test [3] and in test [4] was “inactive” in each case.
For the compound `Cc1cc2c(N)cccc2nn1`, the Potency result in test [1], in test [2], in test [3] and in test [4] was “inactive” throughout.
As for `Cc1ccc(C2CC(c3cccs3)=NN2C(=O)c2ccco2)o1` (centres undefined), the Potency entry in test [1] was “inactive”. In addition, the activation was 1.82% [at 17.1 µM, percent relative to cAMP agonist control] in test [2] and 16.2% [at 30.8 µM] in test [4]. Also, in test [3], the activity change, negative = inhibition is -15.2% [at 30.8 µM].
For `CCOc1cc(/C=N/O)cc(Br)c1OCc1ccc(Cl)cc1`, the Potency entry in test [1], in test [2], in test [3] and in test [4] was “inactive” each time.
`COc1cc(/C=C/[N+](=O)[O-])ccc1OCc1cccc(C(=O)O)c1`: the Potency in test [5] is 79.4 µM (active). Also, the Potency result in test [1], in test [2], in test [3] and in test [4] was “inactive” each time.
As for `CCCc1[nH]c2ccc(C#N)cc2c1CCC`, the Potency result in test [1], in test [2], in test [3] and in test [4] was “inactive” throughout.
Regarding `Cc1ccc(Nc2c([N+](=O)[O-])c(=O)oc3ccccc23)cc1C`, the Potency result in test [1], in test [2], in test [3] and in test [4] was “inactive” in each case.
Turning to `CCCCN(CCCC)Cc1cc(=O)oc2cc(OC)ccc12`, the Potency entry in test [1], in test [2], in test [3] and in test [4] was “inactive” each time.
As to `O=C(O)c1[nH]c2ccccc2c1C(c1cccc(O)c1)c1c(C(=O)O)[nH]c2ccccc12`, the Potency result in test [1], in test [2], in test [3] and in test [4] was “inactive” in each case.
Turning to `COc1ccc(-c2cc(N)n(S(=O)(=O)c3c(F)c(F)c(F)c(F)c3F)n2)cc1OC`, the Potency in test [6] was 20 µM (active). For the same compound, in test [1], the Potency result is “inactive”. In addition, in test [2], the activation was 7.68% [at 17.1 µM, percent relative to cAMP agonist control]. Besides, in test [3], the activity change, negative = inhibition is 6.6% [at 30.8 µM].
On to `O=C(NC1(O)C(=O)c2ccccc2C1=O)c1c(Cl)cccc1Cl`, for which the Potency in test [6] is 3.98 µM (active). In addition, the Potency entry in test [1], in test [2] and in test [3] was “inactive” each time.
`Cc1cc(C)c2nc(C(F)(F)F)nc(N3CC(C)OC(C)C3)c2c1` (centres undefined): the Potency entry in test [1], in test [2] and in test [4] was “inactive” throughout.
As to `O=C(O)c1ccc(COc2ccccc2/C=C2\NC(=O)N(Cc3ccc(F)cc3)C2=O)cc1`, the Potency entry in test [1], in test [2] and in test [4] was “inactive” in each case.
Consider `CCOC(=O)C(C)Sc1ncc(OC)c(Sc2ccc(Cl)cc2)n1` (centres undefined), for which the Potency result in test [1], in test [2] and in test [4] was “inactive” each time.
Take `CCN1CCN(S(=O)(=O)c2ccc(Cl)c(C(=O)N(C)Cc3cccc(Cl)c3Cl)c2)CC1`: the Potency entry in test [1], in test [2] and in test [4] was “inactive” each time.
Consider `CCC(CO)Oc1cc(NCc2ccc(C(C)(C)C)cc2)c2ncn(C(C)C)c2c1` (centres undefined), for which the Potency result in test [1], in test [2] and in test [4] was “inactive” each time.
In the case of `CC1COc2ccccc2N1S(=O)(=O)c1ccc(Cl)cc1` (centres undefined), the Potency entry in test [1], in test [2] and in test [4] was “inactive” throughout.
For `C=CC[C@@H](Cc1ccc(F)cc1)C(=O)OC[C@@H]1CCCN1C(=O)[C@@H](CC=C)CC(=O)N(CCO)Cc1ccccc1`, the Potency entry in test [1], in test [2] and in test [4] was “inactive” in each case.
